Source: PubChem (several laboratories)
In the library only some 3.6% were active in any assay of this set; here they are far more common.
NadD block: inhibitors of S. aureus NadD, primary screen, biochemical, colorimetric, uHTS; actives 0.78% (n = 360,000); inhibition, % at 20 µM; purified NadD enzyme, colorimetric absorbance read-out; Nicotinate-nucleotide adenylyltransferase NadD (Staphylococcus aureus N315); in the data active = inhibition above about 26%
Myeloid diff 2: induction of myeloid progenitor differentiation, primary screen, cell-based, flow cytometry, MLPCN library | ER-HoxA9 myeloid progenitors, lysozyme-GFP differentiation | calls only at 10 µM | actives 1% (n = 360,000);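 active = normalized GFP-positive differentiation at or above the plate's own cutoff, the solvent-only control mean plus 3 SD; inconclusive = no clear call, values can overlap the other calls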;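 also: cells exposed to compound for four days before flow analysis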
NRP1-CendR mod: modulators of CendR peptide binding to NRP-1, primary screen, biochemical, fluorescence polarization, uHTS | Neuropilin-1 (Homo sapiens), O14786 | inhibition, % at 25 µM | AID 602438, 2012 | actives 0.85% (n = 360,000) | FAM-RPARPAR peptide binding to NRP-1;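 active = inhibition or corrected inhibition above about 18%, plus a signal ratio from 0.5 to 1.5, limit read from the data, passing the limit was not always enough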
Target sequence (O14786 whole entry, looked up): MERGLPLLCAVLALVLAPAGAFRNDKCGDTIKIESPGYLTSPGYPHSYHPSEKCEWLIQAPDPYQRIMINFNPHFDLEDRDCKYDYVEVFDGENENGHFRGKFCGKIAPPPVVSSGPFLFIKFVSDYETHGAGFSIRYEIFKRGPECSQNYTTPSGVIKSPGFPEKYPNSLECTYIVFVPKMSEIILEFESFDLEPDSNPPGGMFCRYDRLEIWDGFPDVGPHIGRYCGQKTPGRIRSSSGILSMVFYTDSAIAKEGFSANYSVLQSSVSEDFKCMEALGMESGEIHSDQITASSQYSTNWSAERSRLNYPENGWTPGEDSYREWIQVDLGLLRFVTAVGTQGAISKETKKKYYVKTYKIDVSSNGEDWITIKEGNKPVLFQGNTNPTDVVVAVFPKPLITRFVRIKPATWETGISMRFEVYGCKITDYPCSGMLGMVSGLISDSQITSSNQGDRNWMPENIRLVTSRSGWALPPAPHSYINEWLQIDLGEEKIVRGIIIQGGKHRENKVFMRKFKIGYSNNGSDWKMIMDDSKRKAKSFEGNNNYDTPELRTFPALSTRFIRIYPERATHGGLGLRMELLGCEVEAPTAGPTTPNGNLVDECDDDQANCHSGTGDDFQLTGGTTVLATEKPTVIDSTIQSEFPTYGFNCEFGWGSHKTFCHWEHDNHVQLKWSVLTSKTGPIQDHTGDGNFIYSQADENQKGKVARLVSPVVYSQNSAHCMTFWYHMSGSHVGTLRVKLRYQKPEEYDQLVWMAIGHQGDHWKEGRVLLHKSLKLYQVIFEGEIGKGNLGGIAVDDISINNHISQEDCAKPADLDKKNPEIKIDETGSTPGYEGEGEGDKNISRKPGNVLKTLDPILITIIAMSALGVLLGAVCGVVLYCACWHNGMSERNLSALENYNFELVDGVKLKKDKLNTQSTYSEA
CRFBP-R2 block: antagonists of CRF-BP/CRF-R2 complex, primary screen, cell-based, HEK293, calcium dye fluorescence, uHTS; CRF-induced calcium fluorescence; inhibition, % at 11.8 µM; AID 588475, 2011; actives 0.59% (n = 350,000);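 active = inhibition of the ligand-induced calcium signal above about 50% at the single tested concentration, limit read from the data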
FAS-TE inh: FAS thioesterase domain inhibitors, primary screen, biochemical, fluorescence intensity, uHTS. actives 0.67% (n = 360,000). AID 602261, 2012. inhibition, % at 15 µM. recombinant FAS-TE, OMFH fluorogenic substrate, fluorescence endpoint. Fatty acid synthase (Homo sapiens), P49327;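 active = compounds whose normalised, plate-corrected inhibition of enzyme fluorescence in the single-dose primary screen is 50% or more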;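 also: 0% = DMSO with enzyme and 100% = substrate without enzyme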
The depositor's hits bear a star; i = inactive; ? = inconclusive; nt = no result shown; + = active, no number; ! = not confirmed by another sample.

SMILES | NadD block | Myeloid diff 2 | NRP1-CendR mod | CRFBP-R2 block | FAS-TE inh
CC(=O)Nc1ccc(CNc2nc(NC(C)C)nc3ccsc23)cc1 | 2 | i | 28* | nt | -6
Cc1c(NC(=O)Cn2nc(C(F)(F)F)c3c2CCCC3)c(=O)n(-c2ccccc2)n1C | 2 | i | 23* | 9 | 3
Cc1noc(C)c1CSCC(=O)Nc1ccc(S(C)(=O)=O)cc1 | -1 | i | -17 | -4 | -4
C#CCOCCOCCOCCNc1nc(N2CCN(C(=O)[C@H](C(C)C)n3cc(CCO)nn3)CC2)nc(N2CCN(C(=O)[C@H](Cc3ccc(O)cc3)n3cc(CCO)nn3)CC2)n1 | 1 | i | 29* | -5 | -13
CCCNC(=O)C1CC(c2ccccc2C(F)(F)F)=NO1 (stereo not drawn) | -5 | i | 0 | 5 | -14
CCOC(=O)CSC1=N/C(=C\c2ccc(OC)c(OC)c2)C(=O)N1C | -3 | i | 9 | -4 | -11
Cc1sc(NC(=O)c2ccccc2)c(C(=O)NCCN(C)C)c1C | -5 | i | -3 | -4 | -8
Cc1cc(C)cc(-n2c(SCC(=O)NCc3ccc4c(c3)OCO4)nc3ccccc3c2=O)c1 | 4 | i | -7 | 46 | 10
C/C(=N\N)c1c(-c2ccccc2)c2cc(C)ccc2[nH]c1=O | -4 | i | 7 | 4 | -4
O=C(N/N=C/c1ccco1)c1cc(-c2ccccc2)nc2ccccc12 | 4 | i | 0 | -1 | 0
COc1ccc(/C=N/NC(=O)c2ccc(CSc3nc(C)cc(C)n3)cc2)cc1O | 9 | i | -7 | -3 | -3
N#CN=CN1CC=C(c2ccc(Cl)cc2)CC1 | -3 | i | -9 | 0 | -2
COC(=O)Cn1cc(/C=C/c2cc[n+](C)cc2)c2ccccc21 | 10 | + | 132 | -61 | -11
CCOC(=O)N1CCN(C(=O)CNC(=O)c2ccc(Br)cc2)CC1 | 0 | i | 27* | 2 | -10
COC(=O)C1N[C@@H]([C@@H](NC(=O)COc2ccccc2)C(=O)NCc2ccccc2)SC1(C)C (stereo partly drawn) | -1 | i | 32* | -4 | 3
COc1ccccc1N1C(N)=NC(N)=NC1(C)C | -3 | +! | 0 | -14 | -9
CN1/C(=C\C(=S)NC(=O)c2ccc([N+](=O)[O-])cc2)C(C)(C)c2ccccc21 | 7 | i | -4 | 5 | -6
Cc1ccc(NC2CCCN(C(=O)CCn3nccc3C)C2)cc1C (stereo not drawn) | 2 | i | 3 | 49 | -5
CCCCCCCCN1C(=O)[C@H](CC(=O)N2CCOCC2)C[C@@]2(C(=O)OC)CCCCC=C12 | -7 | i | 1 | nt | 3
O=C1C=C(c2n[nH]nc2-c2ccccc2)C[C@@H](c2ccc(F)cc2)C1 | 4 | i | -1 | 6 | -45
CC(C)OCCCN(C)C1CCN(S(=O)(=O)c2ccc(-c3cc(C(F)(F)F)no3)s2)CC1 | -3 | + | 14 | -11 | 4
CN(C(=O)COC(=O)Cc1ccc(Br)cc1)c1c(N)n(Cc2ccccc2)c(=O)[nH]c1=O | 3 | i | -3 | 17 | 2
C/C=C(\C)C(=O)Nc1cccc(C2=NOC3(C2)C[C@@H](C(N)=O)N(C(=O)c2cc([N+](=O)[O-])cc([N+](=O)[O-])c2C)C3)c1 (stereo partly drawn) | 13 | i | -3 | 5 | 28
Cc1cccc(N=Nc2ccc(O)c3ncccc23)c1 | 22 | i | 0 | 22 | 2
CC(=O)Nc1ccc(S(=O)(=O)/N=C2\C(=O)c3ccccc3C([O-])=C2n2cc[n+](-c3ccccn3)c2)cc1 | 3 | i | 11 | 25 | 0
SMILES | NadD block | Myeloid diff 2 | NRP1-CendR mod | CRFBP-R2 block | FAS-TE inh
COc1cc2c(c(OC)c1OC)-c1c(cc(OC)c(OC)c1OC)C[C@](C)(O)[C@@H](C)C2 | -3 | i | 39* | -7 | -13
COc1cccc(/C=C/C(=O)OCC(=O)Nc2cc(C(F)(F)F)ccc2Cl)c1 | -2 | i | 39* | -78 | 32
O=C(CSc1nnc(CNC(=O)c2ccco2)o1)Nc1ccc(Cl)cc1 | -2 | i | 6 | -14 | -4
CCc1ccc2[nH]c(C(=O)Nc3ccc4c(c3)OCO4)cc2c1 | -8 | i | 2 | 69* | 12
CC(=O)Nc1ccc(S(=O)(=O)NC(C)C(=O)NCC(c2ccco2)N(C)C)cc1 (stereo not drawn) | 2 | i | 27* | 8 | -8
CSc1nc(-c2cccs2)c(C#N)c(=O)[nH]1 | 3 | i | -25 | 0 | -4
COc1cccc(C2CCCN2Cc2nc(-c3cnccn3)no2)c1 (stereo not drawn) | -1 | i | -20 | 116* | -2
CCc1ccc(NC(=O)C(=O)NCC2CCCN2S(=O)(=O)c2ccccc2)cc1 (stereo not drawn) | -11 | i | -15 | 15 | 20
COc1ccccc1N(CC(=O)NCCSCc1ccccc1)S(=O)(=O)c1ccccc1 | -6 | i | 2 | 31 | 13
N=c1c(S(=O)(=O)c2ccccc2)cc2c(=O)n3ccccc3nc2n1Cc1ccco1 | 16 | i | -23 | 7 | 9
Cc1c(NC(=O)COC(=O)C2(c3ccc(F)cc3)CCCC2)c(=O)n(-c2ccccc2)n1C | -5 | i | 22* | -22 | -7
COc1ccc(CN2CC[C@H]3C=CC[C@@H](C(=O)NCCc4ccccc4)[C@H]3C2=O)cc1OC | 8 | i | 24* | 0 | -12
O=C(NCCCN1CCCC(O)C1)c1cc(COc2ccc(F)cc2F)on1 (stereo not drawn) | -3 | i | 40* | -19 | -5
Cc1ccc(N2C(=O)[C@@H]3[C@H](C2=O)[C@H]2C=CC=NN2[C@@H]3C(=O)Nc2ccc(Cl)cc2)cc1 | 3 | i | 2 | 28 | -7
CC(=O)c1sc(NC(=O)C2(F)C(F)(F)C(F)(F)C(F)(F)C(F)(F)C2(F)F)nc1C | 1 | i | -2 | 66* | 2
CCCCC1=CC2=CC(=O)C(C)(OC(=O)CC)C(=O)C2=CN1c1ccc(OC)cc1 (stereo not drawn) | 10 | i | 24* | 9 | 1
Cc1cc2cc(CNC(=O)c3ccc(S(=O)(=O)N4CCOCC4)cc3)ccc2n1C | 4 | i | 28* | -4 | -6
NC1=NC[C@@H](Cc2ccc(O)cc2)N1CCCCC1CCCCC1 | 0 | i | 31* | 9 | -30
Cc1cccc(N(CC(=O)NCc2ccco2)C(=O)CCC(=O)Nc2ccccn2)c1C | 1 | i | 10 | -8 | -2
Cc1cc(C(=O)OCC(=O)Nc2sc3c(c2C#N)CCC(C)C3)c2ccccc2n1 (stereo not drawn) | 19 | i | -18 | -12 | 21
O=C1C=C(O)c2cccc3cccc1c23 | 0 | i | 41* | -20 | -4
Cc1ccccc1C(=O)N1CCC(C(=O)Nc2ccc(S(=O)(=O)N3CCCC3)cc2)CC1 | -4 | + | -16 | -10 | -2
